USP2a inh = qHTS Assay for Inhibitors of Ubiquitin-specific Protease USP2a Using CHOP2 as the Reporter; USP2 core, Ub-CHOP2 coupled fluorogenic reporter, 485/531; Potency, µM (series often up to 38.3 µM), without a hit: at the top dose activity change, negative = inhibition, actives largely listed as inhibitors; actives 0.01% (n = 330,000);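 note: potency is the fitted concentration of half-maximal effect; plate controls were DMSO wells for no effect and full inhibition by NEM control for full effect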
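Deubiquitinase activity read as fluorescence (485/531 nm) after Ub-CHOP2 cleavage activates the enterokinase reporter on its substrate; USP2 core 10nM, Ub-CHOP2 and substrate 25nM each, 30min compound preincubation then 60min RT; data normalized to NEM, curves fitted.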
uPA generation = qHTS for Inhibitors of Cell Surface uPA Generation; cell surface uPA generation assay, qHTS; Potency, µM (highest dose often 38.3 µM), for the others: at the highest dose activity change, negative = inhibition, usual class: inhibitors; actives 0.31% (n = 330,000); AID 540303, 2011; active = well fitted inhibition curve with a large enough effect; inconclusive = small, poorly fitted or top-dose-only effect; inactive = no such curve, though single readings can be large or run the other way; tested in mouse RAW 264.7 cells; note: potency is the fitted concentration of half-maximal effect; % is set by controls: 0 for no effect and ±100 for the full control effect; nearly all actives have a fitted effect of over 55% in size
RGS4 inh = Inhibitors of Regulator of G Protein Signaling (RGS) 4: qHTS; Regulator of G-protein signaling 4 (Homo sapiens), P49798; Transcreener GDP fluorescence polarization, RGS4-accelerated GTP hydrolysis; Potency, µM (top dose mostly 114 µM), inactives show at the highest dose activity change, negative = inhibition, usual class: inhibitors; actives 0.039% (n = 390,000); note: potency is the fitted concentration of half-maximal effect; % is set by controls: 0 for no effect and ±100 for the full control effect; nearly all actives have a fitted effect of over 75% in size
Target sequence (P49798 whole entry, looked up): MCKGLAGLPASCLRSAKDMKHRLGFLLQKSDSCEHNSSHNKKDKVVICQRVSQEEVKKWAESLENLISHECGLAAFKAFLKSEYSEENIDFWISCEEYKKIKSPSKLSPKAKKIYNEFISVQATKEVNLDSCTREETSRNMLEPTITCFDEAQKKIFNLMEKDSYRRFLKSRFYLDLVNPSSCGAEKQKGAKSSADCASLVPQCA
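MLSMR compounds (23 nl, pin-transferred) preincubated 10 min at room temperature with a 500nM (2x) first reagent, then RGS4 at 900nM (2x) plus Transcreener GDP mix added; fluorescence polarization (620/688 nm) read before and after 90 min at 30 °C.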
Chronic BCR inh = qHTS Assay to Find Inhibitors of Chronic Active B-Cell Receptor Signaling. ABC-DLBCL IkBa-CBG/CBR reporter, luminescence ratio, 4 h. Potency, µM (titrated, usually from 46.1 µM), for inactives: at the highest dose activity change, negative = inhibition, hits mostly inhibitors. actives 0.05% (n = 340,000). AID 493014, 2011; active = well fitted inhibition curve with a large enough effect in the signal ratio, with a control signal flat, not every such curve was filed as active; inconclusive = small, poorly fitted or top-dose-only effect, or effect the other way, or a change in a side signal; the % refers to the signal ratio;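 note: potency is the fitted concentration of half-maximal effect; plate controls were basal doxycycline-induced cells for no effect and cells given 10 µM MG132 for full effect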
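TMD8 ABC-DLBCL cells carrying doxycycline-inducible green luciferase fused to IkappaBalpha plus unfused red luciferase were exposed to compounds (up to 46 uM) for 4 hrs at 37C. Activity came from the overlap-corrected green/red luminescence ratio.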
GCN5L2 inh-1 = qHTS Assay for Inhibitors of GCN5L2 | Histone acetyltransferase KAT2A (Homo sapiens), Q92830 | GCN5L2 HAT assay, ThioGlo1 CoA-SH fluorescence | Potency, µM (titrated, usually from 58.9 µM), without a hit: at the top dose activity change, negative = inhibition, actives largely listed as inhibitors | actives 0.21% (n = 390,000) | AID 504327, 2011; note: potency is the fitted concentration of half-maximal effect; % is set by controls: 0 for no effect and ±100 for the full control effect
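Compounds, pin-transferred from DMSO stocks, meet 20nM GCN5L2 for 15 min before the reaction begins with H3(1-25) peptide (75uM) and acetyl-CoA (70uM). Thiol-reactive ThioGlo1 reports CoA release over 20 min at room temperature.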
Eya2 phos inh = qHTS Assay for Inhibitors of the Phosphatase Activity of Eya2 | Protein phosphatase EYA2 (Homo sapiens), O00167 | recombinant Eya2, OMFP fluorescence dephosphorylation (OMFP is methylfluorescein phosphate) | actives 0.006% (n = 330,000) | Potency, µM (series often up to 76.9 µM), for inactives: at the top dose activity, negative = inhibition, actives largely listed as inhibitors; note: potency is the fitted concentration of half-maximal effect; % is set by controls: 0 for no effect and ±100 for the full control effect
Target sequence (O00167 whole entry, looked up): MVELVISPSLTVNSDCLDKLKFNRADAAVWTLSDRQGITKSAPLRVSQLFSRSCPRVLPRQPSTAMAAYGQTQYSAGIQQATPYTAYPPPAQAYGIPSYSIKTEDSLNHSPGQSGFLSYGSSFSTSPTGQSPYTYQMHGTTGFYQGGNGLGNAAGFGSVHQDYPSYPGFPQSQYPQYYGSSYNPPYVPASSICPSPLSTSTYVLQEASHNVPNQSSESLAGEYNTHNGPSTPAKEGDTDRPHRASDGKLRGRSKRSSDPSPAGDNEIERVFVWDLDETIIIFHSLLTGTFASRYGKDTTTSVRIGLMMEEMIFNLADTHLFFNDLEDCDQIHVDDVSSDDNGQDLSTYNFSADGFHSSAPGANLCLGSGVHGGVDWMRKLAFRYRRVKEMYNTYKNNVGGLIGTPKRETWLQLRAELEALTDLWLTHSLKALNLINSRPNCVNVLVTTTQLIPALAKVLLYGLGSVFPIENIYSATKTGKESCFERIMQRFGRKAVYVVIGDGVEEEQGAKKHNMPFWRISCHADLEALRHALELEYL
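Eya2 protein (added as 0.2 uM solution) was preincubated with compound for 10 min at ambient temperature in 50 mM HEPES pH 7.5, 50 mM NaCl, 5 uM MgCl2, 0.05% BSA, 1 mM DTT. OMFP (added at 50 uM) then reacted 10 min; fluorescence read at 485/525 nm.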
GCN5L2 inh-2 = qHTS Assay for Inhibitors of GCN5L2: Hit confirmation | actives 70% (n = 140) | GCN5L2 HAT, ThioGlo1 CoA fluorescence, 20 min | shares compounds with GCN5L2 inh-1 | Potency, µM, hits mostly inhibitors
* marks the source's active call; other numbers are inactive results; u = inconclusive; x = no result shown; [ ] = remark or other dose. An excerpt weighted towards active compounds, which were near 0.52% of everything screened. Unless noted, calls come from the whole dose curve; as a rule, active = well fitted curve in the direction sought with a large enough effect; inconclusive = small, poorly fitted or top-dose-only effect, or another doubt; inactive = no such curve, though single readings can be large; an effect the other way counts as inactive or inconclusive.

SMILES	USP2a inh	uPA generation	RGS4 inh	Chronic BCR inh	GCN5L2 inh-1	Eya2 phos inh	GCN5L2 inh-2
C=CCOC(=O)c1cc(-c2ccc(/C=C3\C(=O)NC(=O)C(C#N)=C3C)o2)ccc1Cl	2%	0%	u	0%	25µM*	32%	5.1*
Cn1c(SCC(=O)c2ccc(-c3ccccc3)cc2)nnc1-c1ccco1	-23%	0%	-17%	8%	28µM*	-11%	u
N#Cc1cc([N+](=O)[O-])c2sc(C(N)=O)[n+]([O-])c2c1	x	x	u	x	0%	-4%	x
CCOC(=O)c1sc(NC(=O)CSc2nnc(Cc3ccccc3)o2)c(C#N)c1C	-2%	-9%	u	u	u	4%	10*
CCOc1ccc(C2C(=O)N(C3CCCCCC3)CC(=O)N2CCC2=CCCCC2)cc1OC (centres undefined)	x	x	15%	8%	-14%	x	x
O=C(/C=C/c1ccco1)Nc1scc(-c2ccccc2)c1C(=O)O	-4%	-10%	-35%	u	u	0%	u
O=C(N/N=C/c1ccccc1)c1ccc2c(c1)OCO2	2%	u	14%	u	-1%	-5%	x
Cc1cccc(N2CCN(S(=O)(=O)c3ccc4c(c3)C(C(C)C)C(=O)N4)CC2)c1C (centres undefined)	x	x	6%	x	1%	x	x
CCc1ccc2c(c1)c(=O)c(C(=O)c1ccc(C)cc1)cn2CC(=O)Nc1ccc2c(c1)OCCO2	x	x	-33%	x	-4%	x	x
O=c1c2ccccc2sn1-c1cc(S(=O)(=O)N2CCOCC2)ccc1N1CCCC1	4%	x	u	u	8.9µM*	0%	5.8*
CN(c1ccccc1)c1ccc(/C=C(\CCC(=O)O)c2nc3ccccc3s2)cc1[N+](=O)[O-]	0%	13%	u	0%	u	-2%	20*
O=C(Nc1cccc(-c2nc3ccccc3o2)c1)C(F)(F)F	x	x	0%	x	-10%	x	x
O=C(Nc1ccc(-c2nc3ccccc3s2)c(O)c1)C1=COCCO1	2%	-1%	-32%	u	25µM*	0%	23*
CCCn1c(=O)c2sccc2n2c(CCCC(=O)N3CCN(c4ccccc4OC)CC3)nnc12	x	x	3%	x	-15%	x	x
CN(c1ccccc1)S(=O)(=O)c1ccc(C(=O)OCC(=O)NCc2cccs2)cc1	-5%	u	3%	-1%	17%	-25%	x
CN(C)/C=C1\C=C2C(=O)c3ccccc3N2C1=O	u	-18%	-14%	u	18µM*	u	36*
O=S(=O)(NCC(c1ccco1)S(=O)(=O)c1cccs1)c1ccc(F)c(C(F)(F)F)c1 (centres undefined)	x	x	-9%	-1%	-2%	x	x
O=C1ON=C(c2ccc(Cl)cc2)/C1=C/c1ccc(O)cc1	-3%	3%	u	u	u	-4%	26*
COc1ccc(C(=O)N/N=C/c2ccc3cccc(OCc4ccccc4)c3n2)cc1	-12%	-10%	-21%	u	u	u	23*
Cc1nc2nc(SCC(=O)NC(C)c3ccccc3)nn2c(C)c1Cc1c(F)cccc1Cl (centres undefined)	x	x	-1%	x	-6%	x	x
COc1ccc(-n2nc(C(=O)Nc3cc(OC)c(OC)c(OC)c3)c(=O)n(C)c2=O)cc1	x	x	9%	x	-5%	x	x
Cc1c(C)c2c(OCC(=O)N3CCC(C(=O)NCC(C)C)CC3)cc3c(c2oc1=O)CCC(C)(C)O3	3%	0%	13%	0%	-8%	3%	x
COc1cccc(CNC(=O)c2sc3ncccc3c2-n2c(C)ccc2C)c1OC	x	x	-27%	x	-4%	x	x
OCCC1CN(CCCn2cccn2)CCN1C1CCCCC1 (centres undefined)	1%	-2%	-3%	21%	25µM*	7%	x
CCOC(=O)Cc1csc(NC(=O)CSc2nnnn2-c2ccc(C)c(C)c2)n1	-1%	1%	-23%	-5%	u	-1%	u
SMILES	USP2a inh	uPA generation	RGS4 inh	Chronic BCR inh	GCN5L2 inh-1	Eya2 phos inh	GCN5L2 inh-2
Cc1cc([N+](=O)[O-])nn1Cc1ccc(C(=O)N/N=C/c2ccc(O)cc2O)cc1	0%	7.1µM*	-45%	u	0%	-2%	x
Cn1c2ccccc2c(=O)c2ccc(NCCc3cccs3)cc21	-4%	u	-29%	0%	10µM*	0%	x
COc1ccc(C(=O)Nc2cc3cc(Cl)ccc3oc2=O)cc1OC	x	x	6%	x	-2%	x	x
CSc1ccccc1C(=O)Nc1ncn[nH]1	1%	28%	u	4%	35µM*	-16%	32*
CC(=O)c1c(C)oc2c(Br)cc(NS(=O)(=O)c3ccc(Br)cc3)cc12	x	x	-12%	11%	3%	x	x
Cc1ccc(C(=O)NC(Cc2c[nH]c3ccccc23)C(=O)O)cc1 (centres undefined)	1%	-2%	16%	3%	0%	8%	x
N#Cc1nc(N2CCCC2)nc(N(c2ccccc2)c2ccccc2)n1	x	x	-3%	x	x	x	x
CCC(=O)NC1CC(=O)N(c2ccc3c(c2)OCCO3)C1 (centres undefined)	x	x	-4%	u	-5%	x	x
Cc1cc(C)cc(N(CC(=O)NC2CCCCC2)C(=O)c2ccc(C)s2)c1	2%	4%	-11%	-2%	u	-4%	x
COc1cc(/C=C(/C#N)c2nc3ccccc3[nH]2)ccc1OCC(=O)Nc1ccccc1C(C)C	-2%	u	-20%	4%	u	-4%	u
CC1CCN(C(=O)C(C)OC(=O)c2ccc(S(C)(=O)=O)c([N+](=O)[O-])c2)CC1 (centres undefined)	x	x	-14%	x	x	x	x
COc1cc(C2CC(=O)Oc3cc(C)c(Cl)cc32)cc(OC)c1OC (centres undefined)	x	x	x	x	-7%[88.6 µM]	x	x
CC(=O)c1ccc(-c2nc3ccccc3n2C)o1	-5%	1%	-31%	u	u	-18%	18*
